Assay outcomes as filed in PubChem BioAssay.
Most compounds without a hit are left out; they make up all but 6.5% or so of the library.
VACV Venus inh: inhibitors of vaccinia virus (Venus reporter). Vaccinia virus Venus reporter expression, fluorescence. Potency, µM (doses to about 36.5 µM), inactives show at the highest dose activity change, negative = inhibition, hits mostly inhibitors. 330,000 tested, 0.46% active. AID 720580; calls by dose curve; tested in A549 cells; note: potency is the fitted concentration of half-maximal effect; nearly all actives have a fitted effect of over 30% in size
VACV mCherry inh: inhibitors of vaccinia virus infection (mCherry reporter signal); 310,000 tested, 0.63% active; Potency, µM (top dose mostly 36.5 µM), for inactives: at the highest dose activity change, negative = inhibition, actives largely listed as inhibitors; Vaccinia virus mCherry reporter infection, fluorescence; calls by dose curve; tested in A549 cells; note: potency is the fitted concentration of half-maximal effect; nearly all actives have a fitted effect of over 35% in size
Lassa entry inh: inhibitors of Lassa virus binding or cell entry; Lassa virus pseudotype entry inhibition, cell reporter; Potency, µM (doses to about 37.9 µM), without a hit: top-dose activity change, negative = inhibition, usual class: inhibitors; 300,000 tested, 1.2% active; AID 540256; calls by dose curve; tested in HEK293 cells; note: potency is the fitted concentration of half-maximal effect; nearly all actives have a fitted effect of over 50% in size
HCMV inh: human cytomegalovirus inhibition; activity change, negative = inhibition, % at 57.5 µM; 410,000 tested, 4.5% active; HFF cells, HCMV-luciferase reporter, 72 h; stronger effect = lower value; in the data active = activity change below about -60%; inconclusive = no clear call, values can overlap the other calls; inactive = above about -39%
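Human foreskin fibroblasts infected with luciferase-reporter HCMV at MOI 1 PFU/cell, compounds at two doses. Luciferase measured 72 h post infection; normalized to buffer-only basal and Salinomycin (10uM) controls.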
FMDV antiviral: foot and mouth disease virus antiviral activity; AID 1159524; Potency, µM (titrated, usually from 57.9 µM), for inactives: at the top dose activity change, negative = inhibition, actives largely listed as inhibitors; FMDV antiviral cell-based qHTS; 410,000 tested, 1.2% active; calls by dose curve; tested in HEK293T cells; note: read-out not given here; potency is the fitted concentration of half-maximal effect; nearly all actives have a fitted effect of over 45% in size
MARV entry inh: inhibitors of Marburg virus binding or cell entry | Marburg virus pseudotyped entry inhibition, cell reporter | Potency, µM (top dose mostly 37.8 µM), inactives show top-dose activity change, negative = inhibition, most hits filed as inhibitors | 300,000 tested, 1.8% active | AID 540276; calls by dose curve; tested in HEK293 cells; note: potency is the fitted concentration of half-maximal effect
Numbers without * were called inactive; i = inactive; ? = inconclusive; . = no result shown; ! = not active in a repeat; [ ] = another dose, or the depositor's remark. % is set by controls: 0 for no effect and ±100 for the full control effect.

SMILES	VACV Venus inh	VACV mCherry inh	Lassa entry inh	HCMV inh	FMDV antiviral	MARV entry inh
Cc1ccc(NC(=O)c2nc(S(=O)(=O)Cc3ccccc3)ncc2Cl)cc1	?	-23.4%	-16.8%	-97.8*	28.2µM*	?
COc1ccccc1N1CCN(C(=O)c2[nH]c(C(F)(F)F)nc2-c2ccccc2)CC1	?	0.4%	.	-63.8*	-11.0%	.
Cc1nn2c(=O)cc(COC(=O)c3ccc(NC(=O)CCc4ccccc4)cc3)nc2s1	-6.5%	-1.1%	2.2%[46.1 µM]	56.1	11.2µM*	.
Oc1ccc(CNc2ccccc2F)c2cccnc12	10µM*	10µM*	?	-89.2*	-20.9%	?
c1ccc(-n2nnc3c(N4CCOCC4)ncnc32)cc1	.	.	5.17µM*	-12.5	-85.1%	2.31µM*
CN1CCN(c2ccc(NC(=O)Oc3ccccc3)cc2)CC1	-0.6%	-8.3%	4.2%	-13.2	46.0%	?
O=C(CSc1nccn1Cc1ccccc1)Nc1ccc2c(c1)OCO2	-4.1%	-9.7%	0.7%[46.1 µM]	6.8	63.0%	.
O=c1c2ccccc2cnn1-c1ccc(Br)cc1	-7.3%	.	?	227.6	0.5%	?
O=C(CSc1nnc(-c2ccccc2Br)o1)N1CCN(C(=O)c2ccco2)CC1	?	12.6µM*	2.4%	-25.1	.	-2.7%
Cc1cc(Cl)ccc1NC(=O)C1CCCN(c2nnc(C)c3c(C)n(-c4ccccc4)nc23)C1 (centres undefined)	-8.7%	-5.5%	-1.9%[46.1 µM]	-2.7	-1.0%	.
O=S1(=O)c2ccc(Br)cc2OCCC2CCCCN21 (centres undefined)	.	.	.	-25.2	.	.
O=C(c1cnn2c(C(F)(F)F)cc(-c3ccc(F)cc3)nc12)N1CCc2ccccc2C1	-6.8%	i	?	-71.7*	-8.1%	?
Cc1ccc(NC(=O)/C=C/c2ccco2)nc1	?	?	?	-63.1*	-0.1%	7.08µM*
NC(=O)CSc1nnc(-c2cc(-c3cccs3)nc3ccccc23)o1	1.58µM*	?	-24.6%	-18.2	-12.0%	-19.4%
C=CCCN(Cc1ccc(C)cc1)S(=O)(=O)C=C	.	.	-0.4%[46.1 µM]	.	.	.
CC1=C(c2ccc(C)cc2)S(=O)(=O)N(Cc2ccc(C(=O)NCc3ccccc3)cc2)C1=O	-22.3%	-24.8%	-28.8%[46.1 µM]	-19.5	-9.7%	.
Cc1nn2c(=O)cc(COC(=O)c3cccc(NC(=O)CCc4ccccc4)c3)nc2s1	-14.7%	i	11.5%[46.1 µM]	55.5	3.3%	.
CC1CCN(CCCNC(=O)c2ccc(CSCc3cccc(Cl)c3)o2)CC1	.	.	-17.8%	-6.4	-26.9%	11.6µM*
CCOC(=O)c1nc(N2CCN(c3ccc(F)cc3)CC2)c2c(C)noc2n1	0.5%	-0.2%	5.7%[46.1 µM]	-11.0	-12.5%	.
CCn1c(/C=C/N(C(C)=O)c2ccccc2)[n+](CCCS(=O)(=O)[O-])c2cc(Cl)c(Cl)cc21	-8.2%	i	3.2%[46.1 µM]	-16.3	4.7%	5.5%[46.1 µM]
COc1cccc(NC(=S)N2CCN(S(=O)(=O)c3ccc(F)cc3)CC2)c1	-22.2%	?	21.8%[46.1 µM]	-63.1*	14.1%	-3.3%[46.1 µM]
O=C(Nc1ccc(F)cc1)N1CCN(c2ccc3nnc(-c4ccc(F)cc4)n3n2)CC1	?	?	.	-69.5*!	?	0.8%[46.1 µM]
COc1ccc(CCn2c3c(c(=O)[nH]c2=S)CN(CC(C)C)CN3)cc1OC	-20.5%	-0.6%	.	.	.	.
O=C(CN1CCC2(CC1)OCCO2)c1ccc2cc[nH]c2c1	-4.2%	i	25.8%[14.3 µM]	-65.6*	44.3%	?
Cn1nc(C(F)(F)F)c(/C=N/OC(=O)c2ccccc2)c1Sc1ccc(Cl)cc1	-22.8%	.	?	-63.4*	?	?
SMILES	VACV Venus inh	VACV mCherry inh	Lassa entry inh	HCMV inh	FMDV antiviral	MARV entry inh
CN(C)C(=O)O/N=C(\N)COc1ccc(C(C)(C)C)cc1	.	.	.	-100.4*	-16.2%	.
Cc1nc(NCCN2CCOCC2)c2oc3ccccc3c2n1	-5.3%	i	-11.0%	8.4	-8.1%	7.7%
Cc1ccc2c(c1)C1CN(C)CCC1N2C(=O)c1ccc(Br)o1 (centres undefined)	-15.2%	.	9.2%	53.4	-0.1%	10.5%
Cc1cccc(NC(=O)CSCC(=O)N(CCC(C)C)c2c(N)n(Cc3ccccc3)c(=O)[nH]c2=O)c1	-7.9%	-16.3%	10µM*	6.1	-24.2%	?
COc1cc(C(=O)N(Cc2cc3ccc(C)cc3nc2N(C)C)C2CC2)cc(OC)c1OC	3.1%	-7.6%	.	.	8.6%	.
COc1ccccc1C(=O)COC(=O)c1cc([N+](=O)[O-])ccc1N1CCOCC1	-8.0%	i	-10.2%	-11.5	7.2%	?
O=C(N[C@@H]1CC[C@H](CCn2cc(-c3ccccn3)nn2)O[C@@H]1CO)c1ccncc1	-11.6%	-2.7%	.	-11.8	-16.9%	.
COc1ccccc1Nc1c2c(nc3ccc(NC(=O)/C=C/c4cccc(OC)c4OC)cc13)CCCC2	?	?	-20.4%[46.1 µM]	-98.8*	-27.1%	?
COC(=O)c1c(NC(=O)C2c3ccccc3Oc3ccccc32)sc2c1CCC(C)C2 (centres undefined)	-10.0%	-15.1%	1.0%[46.1 µM]	8.6	-18.6%	7.7%[46.1 µM]
Cc1csc(NC(=O)c2cn3ccccc3n2)n1	-6.4%	0.3%	3.98µM*	0.0	14.1µM*	?
CC(C)c1onc(C(=O)N2CCN(c3ccccc3)CC2)c1[N+](=O)[O-]	.	.	.	-2.3	?	.
CCn1cc(C(=O)O)c(=O)c2c1CC(N1CCNCC1)=C(F)C2	.	.	.	.	.	-6.9%
CCOC(=O)c1ccc(NC(=S)N(CCN(C)C)Cc2cccs2)cc1	-1.9%	?	?	-61.2*	54.2%	?
Cc1cc(C)c2c(=O)cc(C(=O)Nc3ccc(S(=O)(=O)Nc4nc(C)cc(C)n4)cc3)oc2c1	-1.7%	2.5%	-0.3%[46.1 µM]	24.8	14.4%	20.8%[46.1 µM]
Cc1ccc(Oc2ccccc2NC(=O)CN2C(=O)NC3(CCCC3)C2=O)cc1	.	.	.	-105.9*	-0.1%	.
CCCN1C(=O)CC[C@@H](S(=O)(=O)c2ccccc2)[C@@H]1c1ccco1	.	.	.	-24.4	.	.
CC(C)C[C@H](NC(=O)c1nc[nH]c1C(=O)N[C@@H](CC(C)C)C(=O)OC(C)(C)C)C(=O)OC(C)(C)C	10µM*	?	.	-22.8	39.8µM*	.
CC(=NNC(=S)N1CCN(c2ccccn2)CC1)c1nccs1	?	2.82µM*	?	.	-9.0%	?
O=C(N/C(=C/c1ccc(Cl)cc1)c1nc2ccccc2[nH]1)c1ccco1	?	-2.8%	9.3%	-21.8	28.7%	?
COC(=O)c1ccc(CN2C(=O)C(C)N(C(=O)c3c(F)cccc3F)c3ccccc32)cc1 (centres undefined)	.	.	.	-6.9	?	.
Cc1ccc(-c2noc(CCC(=O)NC3CCCC3)n2)cc1	-11.1%	0.2%	?	2.1	-9.1%	?
